Screening data from PubChem BioAssay.
Hits are enriched below; roughly 22% of the tested compounds scored in any of these assays.
Shiga toxin inh: Shiga toxin inhibition; Vero cells, Shiga toxin protein synthesis inhibition reporter; inhibition, % at 38.7 µM; 290,000 compounds, 9.2% hits; AID 2315; in the data active means inhibition mostly above about 28%, no sharp cut-off; inactive means mostly below about 43%; further: 0% is about no effect
Cycloheximide cs: counter-screen for Shiga toxin inhibitors: cycloheximide protein synthesis inhibition. AID 2314. cell reporter, cycloheximide protein synthesis inhibition counterscreen. max response, %. 300,000 compounds, 12% hits; in the data active means max response mostly above about 13%, no sharp cut-off; inactive means mostly below about 14%; further: read at 38.3 µM for the half of the compounds with a filed dose; 0% is about no effect
Pf growth 48h: inhibits P. falciparum growth in the first generation, 48 h | P. falciparum luciferase growth in erythrocytes, 48 h | Potency, µM (top dose mostly 28.7 µM), for inactives: top-dose activity change, negative = inhibition, usual class: inhibitors | AID 504832 | 310,000 compounds, 5.9% hits; further: potency means the concentration at half of the fitted maximal effect; on the % scale 0 is the no-effect control and ±100 the full control effect
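Cell-based growth assay: transgenic P. falciparum expressing firefly luciferase, cultured in red cells within RPMI 1640 containing 0.5% w/v Albumax, 24 mM bicarbonate and gentamycin. A drop in luciferase activity indicates inhibition.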
Pf growth 96h: P. falciparum growth inhibition at 96 hours | P. falciparum luciferase reporter growth, 96 h | Potency, µM (titrated, usually from 28.7 µM), for inactives: at the highest dose activity change, negative = inhibition, usual class: inhibitors | 320,000 compounds, 6.9% hits; further: potency means the concentration at half of the fitted maximal effect; on the % scale 0 is the no-effect control and ±100 the full control effect
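96 h incubation, 37 C, 5% CO2, of luciferase-reporter P. falciparum-infected RBCs (2% hematocrit, 0.05% parasitemia final) with test compounds; endpoint luminescence.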
LmPK inhibitor: LmPK (Leishmania mexicana) enzyme inhibition. purified LmPK, Kinase-Glo ATP luminescence, 1 h. Potency, µM (highest dose often 57.5 µM), without a hit: at the highest dose activity change, negative = inhibition, hits mostly inhibitors. 290,000 compounds, 0.37% hits. AID 1721; further: potency means the concentration at half of the fitted maximal effect; on the % scale 0 is the no-effect control and ±100 the full control effect
Target sequence (Q27686 whole entry, looked up): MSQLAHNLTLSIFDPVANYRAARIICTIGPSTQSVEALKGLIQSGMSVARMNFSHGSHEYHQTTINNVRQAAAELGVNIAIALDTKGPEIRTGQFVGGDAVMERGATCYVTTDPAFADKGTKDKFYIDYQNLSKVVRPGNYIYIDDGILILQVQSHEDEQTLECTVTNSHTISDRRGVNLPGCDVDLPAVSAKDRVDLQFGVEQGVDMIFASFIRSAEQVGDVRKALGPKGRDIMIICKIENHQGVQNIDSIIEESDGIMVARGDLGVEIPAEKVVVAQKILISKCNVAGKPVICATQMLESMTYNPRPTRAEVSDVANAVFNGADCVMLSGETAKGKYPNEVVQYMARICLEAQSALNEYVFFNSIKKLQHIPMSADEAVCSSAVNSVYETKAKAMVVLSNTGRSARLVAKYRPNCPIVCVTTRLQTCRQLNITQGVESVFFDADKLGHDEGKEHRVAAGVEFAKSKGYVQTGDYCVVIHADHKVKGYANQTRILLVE
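Kinase-Glo luminescence read after 1 h RT reaction of 0.1 nM LmPK with 0.5 mM PEP and 0.1 mM ADP. Activity scaled between uninhibited and enzyme-free controls.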
Numbers without * were called inactive. Unless noted, the call rests on the fitted dose curve; in most records, active means well fitted inhibition curve with a large enough effect; inconclusive means small, poorly fitted or top-dose-only effect, or another doubt; inactive means no such curve, though single readings can be large or run the other way.

CN1CCN(CC2(O)CCN(S(=O)(=O)c3ccc(Cl)cc3)CC2)CC1 was read as Shiga toxin inh -8, Cycloheximide cs -2, Pf growth 48h inconclusive, Pf growth 96h -19% and LmPK inhibitor -8%.
Screening O=C(COC(=O)CCNS(=O)(=O)c1ccccc1)NC(=O)c1ccccc1 returned Pf growth 48h 17% and Pf growth 96h -1%.
`Cc1ccc(S(=O)(=O)N(Cc2ccccc2)c2ccccc2C(=O)N2CCCCC2)cc1` gave Shiga toxin inh -8, Cycloheximide cs -4, Pf growth 48h inconclusive, Pf growth 96h -16% and LmPK inhibitor 0%.
For CN(C)c1ccc(C(=O)NN2C(=O)c3ccccc3C2=O)cc1 the results were Shiga toxin inh 43, Cycloheximide cs 15*, Pf growth 48h 32%, Pf growth 96h -23% and LmPK inhibitor -2%.
CC(C)(C)c1ccc(C(=O)O/N=C(\N)c2ccccn2)cc1 was read as Shiga toxin inh -6, Cycloheximide cs -4, Pf growth 48h inconclusive, Pf growth 96h 58% and LmPK inhibitor -16%.
`CCOC(=O)c1sc2cccc(F)c2c1N` gave Shiga toxin inh 25*, Cycloheximide cs 25*, Pf growth 48h -5%, Pf growth 96h inconclusive and LmPK inhibitor 2%.
For O=C(CSc1nc2ccccc2o1)Nc1nc(-c2ccccc2)cs1 the results were Shiga toxin inh 111*, Cycloheximide cs 72*, Pf growth 48h 231%, Pf growth 96h 328% and LmPK inhibitor 2%.
Cc1cc(N2C(=O)C3C4CCC(C4)C3C2=O)no1 (centres undefined) was read as Shiga toxin inh 10, Cycloheximide cs -2, Pf growth 48h 21%, Pf growth 96h 76% and LmPK inhibitor 7%.
For Cc1ccc(NC(=O)c2ccc3c(c2)N(CC(=O)NC(C)C)C(=O)C(C)(C)O3)cc1 the results were Shiga toxin inh -13, Cycloheximide cs 6, Pf growth 48h -2%, Pf growth 96h 15% and LmPK inhibitor -2%.
`O=C(CN1CCC(NC(=O)c2ccco2)CC1)Nc1ccccc1[N+](=O)[O-]` gave Shiga toxin inh 15, Cycloheximide cs -1, Pf growth 48h inconclusive, Pf growth 96h inconclusive and LmPK inhibitor 2%.
Cc1ccc(C(=O)N/C(=C\c2ccc3c(c2)OCO3)C(=O)Nc2ccc(C(=O)O)cc2)cc1 was read as Shiga toxin inh 39*, Cycloheximide cs 14, Pf growth 48h 27%, Pf growth 96h inconclusive and LmPK inhibitor 3%.
Cc1cccc(NC(=S)N(CCN(C)C)C(C)c2ccccn2)c1 (centres undefined) was read as Shiga toxin inh -16, Cycloheximide cs -6, Pf growth 96h -16% and LmPK inhibitor -1%.
For Cc1ccc2oc(-c3cccc(NC(=O)c4ccc(Br)o4)c3C)nc2c1 the results were Shiga toxin inh 70*, Cycloheximide cs 66*, Pf growth 96h 32% and LmPK inhibitor 2%.
Screening CCOC(=O)C1CCCN(C(=O)c2cnn3c(C(F)(F)F)cc(-c4ccccc4)nc23)C1 (centres undefined) returned Shiga toxin inh -2, Cycloheximide cs -4, Pf growth 48h 9.3µM* and LmPK inhibitor -6%.
`CCOc1ccccc1CN1CCN(Cc2ccon2)CC1CCO` (centres undefined) gave Shiga toxin inh -7, Cycloheximide cs -3, Pf growth 48h -10%, Pf growth 96h 24% and LmPK inhibitor 0%.
`O=C(CSc1ccccn1)Nc1ccc(NC(=O)CSc2ccccn2)cc1` gave Shiga toxin inh -6, Cycloheximide cs 1, Pf growth 48h -11%, Pf growth 96h -3% and LmPK inhibitor -2%.
For COc1ccc(OCCCCN(C)Cc2ccccc2)cc1 the results were Cycloheximide cs -1, Pf growth 48h 1%, Pf growth 96h -28% and LmPK inhibitor -2%.
Screening COc1ccccc1-c1cc(C(=O)N2CCN(c3ccccc3)CC2)no1 returned Shiga toxin inh 2, Cycloheximide cs -2, Pf growth 48h 11%, Pf growth 96h 15% and LmPK inhibitor -4%.
CCOC(=O)c1c(-c2cccs2)csc1NC(=O)C(C)(C)C was read as Shiga toxin inh -14, Cycloheximide cs 6, Pf growth 48h 13µM* and LmPK inhibitor -8%.
Screening CC1CCc2c(sc(NC(=S)NC(=O)c3ccccc3)c2C#N)C1 (centres undefined) returned Shiga toxin inh 65*, Cycloheximide cs 21*, Pf growth 48h 17%, Pf growth 96h 51% and LmPK inhibitor 10%.
CCCc1cc(C(=O)N/N=C/c2cccn2C)cs1 was read as Shiga toxin inh 110*, Cycloheximide cs 62*, Pf growth 48h -22%, Pf growth 96h 2% and LmPK inhibitor -5%.
For CCOc1ccc(C2/C(=C(/O)c3ccc(S(=O)(=O)N4CCCCC4)cc3)C(=O)C(=O)N2CCCOC)cc1OC (centres undefined) the results were Shiga toxin inh -11, Cycloheximide cs -2, Pf growth 48h inconclusive, Pf growth 96h 3.7µM* and LmPK inhibitor 12%.
`Cc1c(C(=O)NCC(c2ccco2)N(C)C)oc2c(Cl)cccc12` (centres undefined) gave Pf growth 48h -23% and Pf growth 96h inconclusive.
For Clc1cccc(Cl)c1NC1=NCCN1 the results were Shiga toxin inh 2, Cycloheximide cs 1, Pf growth 48h -14%, Pf growth 96h 12µM* and LmPK inhibitor -4%.
`C/C(=N\NC(=O)c1cccc(F)c1)c1ccc(NC(=O)Cc2ccccc2)cc1` gave Shiga toxin inh 48*, Cycloheximide cs 42*, Pf growth 48h 6%, Pf growth 96h -32% and LmPK inhibitor -1%.
For CC(=O)N1CCN(S(=O)(=O)c2cccc(C(=O)Nc3cc(C(F)(F)F)ccc3N3CCOCC3)c2)CC1 the results were Shiga toxin inh -8, Cycloheximide cs -2, Pf growth 48h inconclusive, Pf growth 96h inconclusive and LmPK inhibitor -10%.
For Clc1ccc(-c2cnc(Oc3ccccc3)nc2)cc1 the results were Shiga toxin inh 163*, Cycloheximide cs 74*, Pf growth 48h 218%, Pf growth 96h 95% and LmPK inhibitor -1%.
Screening CC(=O)c1ccc2c(c1)C1C=CCC1C(c1ccncc1)N2 (centres undefined) returned Shiga toxin inh 97*, Cycloheximide cs 18*, Pf growth 48h -9%, Pf growth 96h 132% and LmPK inhibitor -4%.
Screening COC(=O)C1=C(C)N(Cc2ccccc2)C(=NCc2ccc(OC)cc2)N[C@H]1c1ccccc1 returned Shiga toxin inh -4, Cycloheximide cs -3, Pf growth 48h inconclusive, Pf growth 96h -4% and LmPK inhibitor -1%.
Screening CC(C)c1c(C(=O)N/N=C/c2cccc3ccccc23)nnn1-c1nonc1N returned Shiga toxin inh -5, Cycloheximide cs 5, Pf growth 48h -23%, Pf growth 96h inconclusive and LmPK inhibitor -9%.
